± gives the standard deviation.
Legend:
Details in all cases: modulator concentration 10 µM
[1] = system: RAW-Dual (murine macrophage reporter line); assay: NF-kB reporter (SEAP) activity fold change vs agonist alone; higher = enhanced NF-kB activity
In short: (§1)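 Compound reached 10 μM final in each well by pin transfer, onto RAW-Dual murine macrophage reporter cells seeded at 50 000 per well in 384-well plates. After 1 hour at 37 °C, the cells were stimulated overnight with a PRR agonist. SEAP in the supernatant was read with QUANTI-Blue at 620 nm absorbance for NF-κB, and Lucia luciferase was read with QUANTI-Luc luminescence for IRF. Each signal was turned into fold change against the mean agonist-only control on the same plate, and two replicate plates were averaged with propagated errors.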

[2] = system: RAW-Dual (murine macrophage reporter line); assay: IRF reporter (Lucia luciferase) activity fold change vs agonist alone; higher = enhanced IRF activity
In short: as §1

[3] = system: RAW-Dual (murine macrophage reporter line); assay: viability score (confluency relative to resting cells, overnight) (fraction); higher = more viable, active = viable (0.7 or more)
In short: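 In 384-well plates, RAW-Dual macrophages received compound at a final 10 μM overnight. Two confluency masks were then made with IncuCyte software from IncuCyte images of all imaged wells. The viability score is defined as confluency relative to resting cells. Passing the cutoff required both masks to lie above 70% of resting cells.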

[4] = agonist: CpG ODN 1826 0.5 ug/mL

| Compound | NF-kB reporter [1, 4] | NF-kB reporter ([1]; agonist: LPS 0.1 ug/mL) | NF-kB reporter ([1]; agonist: MPLA […]) | IRF reporter ([2]; agonist: 3'3'-cGAMP 10 ug/mL) | IRF reporter ([2]; agonist: LPS 0.1 ug/mL) | IRF reporter ([2]; agonist: MPLA […]) | viability score [3] |
| --- | --- | --- | --- | --- | --- | --- | --- |
| O=c1cc(CO)occ1O | 0.97 ± 0.075 | 0.901 ± 0.076 | 1.06 ± 0.11 | 1.04 ± 0.041 | 1.28 ± 0.12 | 1.33 ± 0.19 | 1.03 (active) |
| CN1CCN(CC(=O)N2c3ccccc3C(=O)Nc3cccnc32)CC1.Cl.Cl | 1.49 ± 0.35 | 1.03 ± 0.1 | 1.15 ± 0.077 | 0.96 ± 0.036 | 1.08 ± 0.12 | 1.06 ± 0.15 | 0.984 (active) |
| Cl.Cn1cc(C(=O)[C@@H]2CCc3nc[nH]c3C2)c2ccccc21 | 0.806 ± 0.078 | 0.83 ± 0.11 | 0.878 ± 0.027 | 0.906 ± 0.056 | 0.973 ± 0.11 | 1.01 ± 0.078 | 0.997 (active) |
| Cc1ccc2nc(NC(=O)CSc3nc4c(c(=O)n3-c3ccccc3)SCC4)sc2c1 | 0.845 ± 0.11 | 0.887 ± 0.1 | 0.853 ± 0.081 | 0.662 ± 0.021 | 1.16 ± 0.14 | 1.27 ± 0.18 | 1.02 (active) |
| CC(C)NC[C@H](O)COc1ccc(CCOCC2CC2)cc1.Cl | 1.15 ± 0.1 | 1.07 ± 0.16 | 1.11 ± 0.037 | 0.871 ± 0.11 | 0.987 ± 0.09 | 0.868 ± 0.12 | 1 (active) |
| C=C1CCC2C(C)(CO)C(O)CCC2(C)C1CC=C1C(=O)OCC1O (centres undefined) | 0.462 ± 0.11 | 0.496 ± 0.025 | 0.755 ± 0.11 | 0.188 ± 0.0064 | 2.13 ± 0.35 | 1.51 ± 0.18 | 0.839 (active) |
| COC(=O)c1cccc(Nc2nc(C=Cc3ccccc3)nc3ccccc23)c1 | 1.3 ± 0.12 | 1.28 ± 0.1 | 5.46 ± 0.19 | 0.658 ± 0.023 | 0.945 ± 0.14 | 5.98 ± 0.47 | 0.851 (active) |
| CC1CC(C)CN(S(=O)(=O)CCCOc2ccc3c(c2)OCO3)C1 (centres undefined) | 1.05 ± 0.06 | 1.04 ± 0.064 | 1.01 ± 0.061 | 0.906 ± 0.03 | 1.24 ± 0.09 | 1.05 ± 0.14 | 0.956 (active) |
| COC(=O)[C@]12CCC(C)(C)C[C@H]1[C@H]1C(=O)C=C3[C@@]4(C)C=C(C#N)C(=O)C(C)(C)[C@@H]4CC[C@@]3(C)[C@]1(C)CC2 | 0.0752 ± 0.0037 | 0.294 ± 0.025 | 0.937 ± 0.086 | 0.0972 ± 0.012 | 0.571 ± 0.071 | 0.585 ± 0.14 | 0.246 (inactive) |
| CC(C)CC(C(=O)Nc1ccc(Cl)cc1)N1C(=O)c2ccccc2C1=O (centres undefined) | 1.01 ± 0.17 | 0.982 ± 0.085 | 0.938 ± 0.089 | 0.988 ± 0.053 | 1.15 ± 0.21 | 1.21 ± 0.2 | 0.6 (inactive) |
| CCn1c(C=Nn2cnnc2)nc2ccccc21 | 0.929 ± 0.11 | 1.08 ± 0.072 | 0.943 ± 0.036 | 0.972 ± 0.23 | 0.903 ± 0.048 | 0.911 ± 0.068 | 0.995 (active) |
| COc1ccccc1-c1nnc(NC(=O)c2cc(C)nn2C)o1 | 1.08 ± 0.11 | 1 ± 0.079 | 1.01 ± 0.08 | 0.945 ± 0.034 | 0.965 ± 0.064 | 0.953 ± 0.17 | 0.998 (active) |

From the supplement of paper PMC10646978
